Source: PubChem BioAssay AID2234 (The Scripps Research Institute Molecular Screening Center, 2010)
In all, about 320,000 compounds went through this assay and about 480 (0.15%) were called active. No stated cut-off is given here; in the data, active means inhibition above about 33%; inactive means the rest. Many of the other results were omitted from the sample, so actives are more common in it than they were.

Each molecule was assayed against Lytic switch protein BZLF1 (Epstein-Barr virus (strain B95-8)) (UniProt P03206) (assay: Zta-DNA interaction blockers, Epstein-Barr virus – biochemical, fluorescence polarization, single concentration, counter-screen for EBNA-1 inhibitor project, primary screen (AID 2234)). Conditions: ZTA-DNA binding, at 11 µM, active compounds read high.
Sequence of Lytic switch protein BZLF1 (Epstein-Barr virus (strain B95-8)) (P03206 whole entry, looked up): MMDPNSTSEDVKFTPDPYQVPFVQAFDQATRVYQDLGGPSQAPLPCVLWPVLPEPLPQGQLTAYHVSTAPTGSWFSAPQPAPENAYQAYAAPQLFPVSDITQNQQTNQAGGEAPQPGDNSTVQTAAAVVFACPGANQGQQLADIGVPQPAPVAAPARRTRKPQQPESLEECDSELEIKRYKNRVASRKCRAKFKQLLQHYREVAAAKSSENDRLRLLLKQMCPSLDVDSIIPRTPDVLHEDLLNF

Compound	inhibition
COC(=O)c1cc(N2CCNCC2)nc2ccccc12	5.41% (inactive)
CCC(=O)Nc1ccc(Nc2nc(Cl)nc(Nc3ccc(NC(=O)CC)cc3)n2)cc1	33.6% (active)
Cc1ccc(C(=O)O)cc1-c1ccc(/C=C2\SC(=O)N(CC(=O)Nc3ccc4c(c3)OCO4)C2=O)o1	9.2% (inactive)
COc1ccc(N2CCN(C3CCCCC3NS(=O)(=O)c3ccccc3)CC2)cc1 (stereo not given)	-13.4% (inactive)
Cc1cccc(-n2cnc(C(=O)Nc3cccnc3)c2)n1	-4.78% (inactive)
O=C(Cn1cc(C(=O)C2CC2)c2ccccc21)Nc1ccccc1Cl	14.6% (inactive)
CC1=CC2=NC(=O)CC(C)(C(=O)N(CC(=O)NC(C)(C)C)Cc3ccccc3)N2C=C1 (stereo not given)	-6.91% (inactive)
CCn1c(C)nc2cc(C(=O)NNS(=O)(=O)c3ccc(C)cc3C)ccc21	-11% (inactive)
COc1ccc(-c2nonc2NC(=O)c2oc3ccc(F)cc3c2C)cc1OC	-1.66% (inactive)
CCCCC(C(=O)NC(C)(C)C)N(Cc1ccccc1)C(=O)c1snc(C(N)=O)c1N (stereo not given)	-11.4% (inactive)
Cc1cc(NC(=O)CS(=O)(=O)c2cn(C)c3ccccc23)no1	3.47% (inactive)
COC(=O)c1ccc(CN2CCN(CCCc3ccccc3)C(CCO)C2)cc1 (stereo not given)	-17.9% (inactive)
O=C(NCc1ccccc1CN1CCCC1)c1cccc(S(=O)(=O)Nc2ccc(F)cc2)c1	3.93% (inactive)
Cc1ccccc1CN1C(=O)c2ccccc2Sc2ccc(C(=O)NCCCN3CCOCC3)cc21	5.14% (inactive)
CC(C)C(=O)N1CCC2(CC1)Oc1ccc(F)cc1C(=O)C21CC(c2ccccc2)=NO1 (stereo not given)	7.48% (inactive)
CCOc1ccc(S(=O)(=O)Nc2ccncc2)c(C)c1C	-10.3% (inactive)
CC(=O)c1c(C)[nH]c(C(=O)OCC(=O)Nc2c(C)cccc2C)c1C	3.88% (inactive)
CC1(C)O[C@@H]2CC3C4C[C@H](F)C5=CC(=O)C=CC5(C)C4C(O)CC3(C)[C@]2(C(=O)CO)O1 (stereo not given in full)	3.09% (inactive)
O=C(Nc1ccc(F)cc1F)N1CCCN(CCOc2ccccc2)CC1	-6.16% (inactive)
CCC1CCC/C1=N\NC(=O)c1ccc(Cl)cc1 (stereo not given)	4.98% (inactive)
CN(C)Cc1c(O)ccc2occ(C(O)c3ccccc3)c12 (stereo not given)	-10.8% (inactive)
CN1C(=O)/C(=C/c2ccco2)SC1=Nc1cccc(C(=O)O)c1	34% (active)
Cc1ccccc1CSc1nnc(-c2ccccn2)n1N	-11.1% (inactive)
COc1ccc(OC)c(S(=O)(=O)N2CCCC(C(=O)NCCc3ccccc3)C2)c1 (stereo not given)	-17.4% (inactive)
Cc1cc(C(=O)Nc2ccc(C)c(S(=O)(=O)N3CCOCC3)c2)c2ccccc2n1	-3.91% (inactive)
CC(=O)Nc1c2c(nn1-c1ccc(C)cc1C)CS(=O)C2 (stereo not given)	-22.1% (inactive)
COC(=O)c1ccccc1NC(=O)C1CCN(C(=O)N2CCOc3ccccc32)CC1	-14.3% (inactive)
CCCCNC(=O)C1(O)c2ccccc2NC(=O)N1c1ccc(Cl)cc1 (stereo not given)	2.71% (inactive)

Compound	inhibition
COc1ccc(S(=O)(=O)/N=C2\C=C(NS(=O)(=O)c3ccccc3)C(=O)c3ccccc32)cc1	7.31% (inactive)
COc1ccccc1C(=O)Nc1ccc(OCC(=O)N2CCCCC2)cc1	-10.8% (inactive)
CCN(CC)c1ccc2oc(=O)c(C)nc2c1	112% (active)
CCCCS(=O)c1snnc1C (stereo not given)	-5.28% (inactive)
COc1ccc(/C=C/CN2CCCC(C(=O)c3cc(F)ccc3F)C2)cc1 (stereo not given)	-3.1% (inactive)
C=CCN(C(=O)Nc1ccc2oc(C)nc2c1)c1ccccc1	14.4% (inactive)
CCC(C)OC(=O)C(C)Oc1ccc(-c2ccccc2)cc1 (stereo not given)	-16.6% (inactive)
CCN1C(=O)C(=O)N(CC(=O)Nc2cc(C)ccc2C)C1=O	9.39% (inactive)
C#CCOCCOCCOCCNc1nc(N2CCN(C(=O)CCCCCCCCCCNC(=O)Cn3cc(CCCCCN)nn3)CC2)nc(N2CCN(C(=O)CCCCCCCCCCNC(=O)[C@H](CO)n3cc(CCCSC)nn3)CC2)n1	24.8% (inactive)
CCc1c(C)nc2c(-c3ccccc3)c(C)nn2c1Nc1ccc(NC(C)=O)cc1	-11.9% (inactive)
O=C(Nc1cccc(-c2nc3ccccc3[nH]2)c1)c1ccc(C(=O)Nc2cccc(-c3nc4ccccc4[nH]3)c2)cc1	84% (active)
COc1ccc(C)cc1NC(=O)CN1c2cccc3cccc(c23)S1(=O)=O	-1.52% (inactive)
CN(C)Cc1ccccc1C1(O)c2ccccc2CSc2ccccc21 (stereo not given)	-3.19% (inactive)
O=C(c1cccc(-n2cccc2)c1)N1CCN(S(=O)(=O)c2ccc(F)cc2)CC1	-25.8% (inactive)
CC(=O)Nc1ccc(S(=O)(=O)Oc2ccc(Br)cc2C(=S)N2CCOCC2)cc1	-23.8% (inactive)
COc1ccc2c(c1)cc1n2CCN=C1NN	8.48% (inactive)
COc1cc(C2C(C(=O)c3cccs3)=C(O)C(=O)N2CCN2CCOCC2)ccc1OCCC(C)C (stereo not given)	-2.28% (inactive)
COc1ccc(N(CC(=O)Nc2ccc(F)c(F)c2)S(=O)(=O)c2c(C)[nH]c(=O)[nH]c2=O)cc1	3.47% (inactive)
Cn1cnc2c1c(=O)n(Cc1ccccc1C#N)c(=O)n2C	95.5% (active)
CCC(C)(C)n1nnnc1C(c1cccs1)N1CCN(c2nc3ccccc3s2)CC1 (stereo not given)	4.48% (inactive)
CN1CCN(Cc2nc3cc(NC(=O)COc4ccc([N+](=O)[O-])cc4)ccc3n2C)CC1	-16.4% (inactive)
CCOC(=O)CC(NC(=O)C1c2ccccc2Oc2ccccc21)c1ccc(C)cc1 (stereo not given)	2.93% (inactive)
N#C/C=C1\Sc2ccccc2C(=O)N1CC(=O)N1CCN(S(=O)(=O)c2ccccc2)CC1	-8.28% (inactive)
Cc1ccc(OCC(=O)Nc2ccccc2C(=O)NC2CC2)cc1C	1.2% (inactive)
CCN(C(=O)COC(=O)c1cc(NS(=O)(=O)c2ccc(Cl)c([N+](=O)[O-])c2)ccc1O)C1CCCCC1	-8.06% (inactive)
O=C(CCCCCn1c(=S)[nH]c2ccsc2c1=O)NC1CCCCC1	10.7% (inactive)
Cc1cccc(N2C(=O)N3[C@H](c4ccc(F)cc4)[C@@H]4C(=O)N(C5CCCCC5)C(=O)[C@@H]4[C@]3(Cc3ccccc3)C2=O)c1	-2.81% (inactive)
